This is a sample that favours compounds with a hit; in the whole collection about 8% have one here.
KB-3-1 tox: qHTS assay for MDR1-selective chemotherapeutics: Primary screen using the parental adenocarcinoma cell KB-3-1. KB-3-1 viability, CellTiter-Glo ATP luminescence, 72 h. Potency, µM (doses to about 46.1 µM), actives largely listed as cytotoxic. 1.4% of 400,000 active. AID 1347075, 2019; note: % is set by controls: 0 for no effect and ±100 for the full control effect; nearly all actives have a fitted effect of over 60% in size
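Screening of KB-3-1 cells (DMEM, 10% FBS, phenol-red free) ran from lowest to highest compound concentration; after 72 h at 37 °C viability was read luminescently and curves fitted.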
MCF10A rereplic: A quantitative high throughput screen for small molecules that induce DNA re-replication in MCF 10a normal breast cells | MCF 10A DNA re-replication, Hoechst nuclear intensity, 48 h | Potency, µM (series often up to 46.1 µM), for inactives: at the top dose activity, positive = re-replication, actives largely listed as activators | 2.9% of 350,000 active | AID 624296, 2012; note: % of control where 0% means no effect; nearly all actives have a fitted effect of over 50% in size
KB-V1 cytotox: qHTS assay for MDR1-selective chemotherapeutics: Primary screen using the drug-selected MDR subline cells KB-V1 | Potency, µM (highest dose often 46.1 µM), most hits filed as cytotoxic | 3.4% of 400,000 active | KB-V1 MDR cells viability, CellTiter-Glo, 72 h; note: % is set by controls: 0 for no effect and ±100 for the full control effect; nearly all actives have a fitted effect of over 60% in size
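Cytotoxicity toward P-gp-expressing KB-V1 cells was determined as loss of CellTiter-Glo luminescence after 72 h at 37 degrees C. Compounds were tested in quantitative HTS format across a concentration range, with curves fitted to normalized data.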
SW480 rereplic: A quantitative high throughput screen for small molecules that induce DNA re-replication in SW480 colon adenocarcinoma cells | SW480 DNA re-replication, Hoechst DNA content imaging, 48 h | Potency, µM (top dose mostly 46.1 µM), inactives show top-dose re-replication activation, hits mostly activators | 1.8% of 340,000 active; note: % of control where 0% means no effect; nearly all actives have a fitted effect of over 55% in size
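Compounds, transferred as 23 nL by pin tool, were incubated with cells for 48 hr; DNA content per nucleus was then quantified by Hoechst staining and fluorescence plate imaging.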
HT1080 IDH1KD tx: qHTS for induction of synthetic lethality in tumor cells producing 2HG: qHTS for the HT-1080-IDH1KD cell line | HT-1080 IDH1 knockdown viability, ATP luminescence, 48 h | Potency, µM (top dose mostly 46.1 µM), for the others: top-dose activity, negative = toxicity, most hits filed as cytotoxic | 2% of 360,000 active | AID 686971, 2013;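 note: 0% = DMSO wells and -100% = cell-free medium wells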
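Using the IDH1-knockdown HT-1080 line run in the same batch and compound series as the NT line, viability after 48 h at 37 °C was determined by CellTiter-Glo luminescence and expressed as % activity.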
HT1080NT lethal: qHTS for induction of synthetic lethality in tumor cells producing 2HG: qHTS for the HT-1080-NT fibrosarcoma cell line | HT-1080-NT fibrosarcoma viability, CellTiter-Glo ATP luminescence, 48 h | Potency, µM (titrated, usually from 46.1 µM), inactives show top-dose activity, negative = less viability, hits mostly cytotoxic | 1.6% of 360,000 active;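 note: NT is the 2HG producing partner of a matched IDH1 knockdown line; 0% = DMSO-treated cells and -100% = media-only wells without cells; nearly all actives have a fitted effect of over 55% in size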
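Fibrosarcoma NT cells, 750 per well in 5% FBS RPMI, were exposed to compound for 48 hours. Viability: CellTiter-Glo luminescence.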
Active calls of the source: *; i = inactive; ? = inconclusive; nt = no result given. Calls come from the whole dose curve; as a rule, active = well fitted curve in the direction sought with a large enough effect; inconclusive = small, poorly fitted or top-dose-only effect, or another doubt; inactive = no such curve, though single readings can be large; an effect the other way counts as inactive or inconclusive. Potency is the fitted concentration of half-maximal effect.

SMILES	KB-3-1 tox	MCF10A rereplic	KB-V1 cytotox	SW480 rereplic	HT1080 IDH1KD tx	HT1080NT lethal
O=C(Nc1ccc(Cl)cc1F)c1cc(S(=O)(=O)NC2CCCCCC2)ccc1F	i	nt	i	nt	nt	nt
CCC(C)NC(=O)COC(=O)c1oc2ccccc2c1CSc1ccc(Cl)cc1 (configuration not stated)	i	-1%	i	0.92µM*	-4%	-1%
CC(NC(=O)c1ccc(Br)cc1)c1ccccc1 (configuration not stated)	i	?	i	-701%	23%	14%
CCN(Cc1ccccc1)C(=S)NC(=O)c1ccccc1Br	?	15%	?	12µM*	-19%	-3%
CCC(CC)C(=O)Nc1ccc2nc(SCC(=O)N3c4ccccc4CC3C)sc2c1 (configuration not stated)	?	nt	i	nt	nt	nt
CCCC1=C(C(=O)OCC)C(c2ccc(N(C)C)cc2)n2ncnc2N1 (configuration not stated)	?	5%	18µM*	-4%	-23%	-14%
CC1CCN(S(=O)(=O)c2cc(C(=O)N3CCN(c4ccccc4F)CC3)n(C)c2)CC1	i	nt	?	nt	nt	nt
COc1ccc(C(=O)C2CCN(S(=O)(=O)c3ccc4c(c3)OCCO4)CC2)cc1	?	11%	23µM*	-2%	?	-28%
COc1cc(C(=O)NC2CCCc3c2cnn3-c2ccccc2F)cc(OC)c1OC (configuration not stated)	?	8%	?	-10%	-25%	-21%
O=C(Nc1nc(-c2ccccn2)cs1)c1ccc([N+](=O)[O-])o1	?	2.3µM*	i	?	?	-18%
CCc1ccccc1NC(=O)Cn1c(=O)n(CC(=O)NCCc2ccccc2)c(=O)c2ccccc21	i	nt	i	nt	nt	nt
Cc1ccc2nc(SCC(=O)c3c(N)n(C4CC4)c(=O)[nH]c3=O)[nH]c2c1	i	14%	i	0%	3%	0%
O=C(NCc1ccco1)C1CC(c2ccccc2O)=NO1 (configuration not stated)	i	?	i	29%	?	-3%
O=C(Nc1ccc(N2CCN(C(=O)c3cccs3)CC2)cc1)c1ccccc1F	?	?	7.3µM*	?	-19%	-26%
Cc1ccc(C)c(-c2nnc(NC(=O)c3ccc([N+](=O)[O-])o3)o2)c1	?	?	i	?	?	?
Cc1nn(-c2ccccc2)c(N2CCCC2)c1/C=N/NC(=O)c1cc(-c2cccnc2)nc2ccccc12	?	13µM*	?	?	?	-29%
CC1OC2(C)OC(=N)C1(C#N)C(C#N)(C#N)C2c1ccccc1 (configuration not stated)	i	?	i	-99%	4%	-4%
Cc1cccc(NC(=O)CCn2nc(C)c3c(C)n(-c4ccccc4)nc3c2=O)c1C	i	nt	i	nt	nt	nt
O=c1c(Cc2c(F)cccc2Cl)c(O)ccn1Cc1ccc(F)cc1	i	20%	i	3%	-9%	-19%
O=C(CCN1CCN(C(c2ccccc2)c2ccccc2)CC1)N/N=C/c1ccc(O)cc1	i	-1%	i	-4%	4%	-4%
O=C(Nc1ccc(Br)cc1)c1cc(S(=O)(=O)NC2CCCC2)ccc1F	21µM*	nt	?	nt	nt	nt
N#CNC(=Nc1cccc(F)c1)SCc1ccccc1F	i	4.6µM*	?	3%	-9%	-7%
O=c1c(-c2nc3ccccc3s2)cccn1Cc1ccccc1	i	5.2µM*	?	12µM*	-13%	2%
CC(C)C[C@H]1CNC(=S)N1C[C@H]1CCCN1C[C@H](Cc1ccc(O)cc1)N1C[C@H](Cc2ccc(O)cc2)N(CCc2ccccc2)C1=S	?	nt	i	nt	21µM*	21µM*
COc1ccc(OC)c(S(=O)(=O)ON2C(=O)c3ccccc3C2=O)c1	?	6.5µM*	i	?	4.1µM*	?
SMILES	KB-3-1 tox	MCF10A rereplic	KB-V1 cytotox	SW480 rereplic	HT1080 IDH1KD tx	HT1080NT lethal
CC(=O)c1cccc(NC(=O)c2cc(=O)c3ccccc3o2)c1	i	-1%	i	-13%	7%	9%
Cc1ccc(C(C)C)c(OCc2nn(CC(=O)c3ccc(Cl)cc3)c3[n+]2CCCCC3)c1	?	?	i	?	18µM*	?
CC(O)c1nc2ccccc2n1CCCCOc1ccccc1 (configuration not stated)	i	21%	i	-24%	-1%	-8%
Cc1cccc2cc3c(NC(=O)C(C)(C)C)nn(CC(C)C)c3nc12	i	?	i	21µM*	-12%	-24%
Cc1ccc(N2CCN(c3ccc(NCc4nc5ccccc5n4C)cc3)CC2)cc1	i	?	4.6µM*	18%	-5%	0%
CN1C=CC2=C(C#N)C(N)C(C#N)(C#N)C(c3ccccc3)C2C1 (configuration not stated)	i	12%	15µM*	7%	-4%	0%
CCN(CC)c1cc(C)c2cc(NC(=O)/C=C/c3ccccc3OC(C)C)ccc2n1	i	nt	i	nt	nt	nt
CCOC(=O)C(=O)NCC(c1cccnc1)N1CCN(c2ccccc2)CC1 (configuration not stated)	i	nt	i	nt	nt	nt
CCCCCc1ccc(OCCOCCn2c[n+](C)c3ccccc32)c(CCCCC)c1	18µM*	?	i	?	?	?
CCOc1cc(C2c3c(-c4ccccc4O)n[nH]c3C(=O)N2CCc2ccccc2)ccc1O (configuration not stated)	i	nt	i	nt	nt	nt
CC1CCN(CCCCOc2ccc([N+](=O)[O-])cc2)CC1	i	10%	i	-3%	9%	0%
COc1cc(CNC2CCCC2)cc(Cl)c1OCc1ccc(F)cc1	?	?	?	12%	21µM*	16µM*
CCn1c(CCC(=O)Nc2nc3c(s2)CCCC3)nc2cc(S(=O)(=O)N(C)C)ccc21	i	0%	23µM*	-4%	-2%	-7%
Cc1ccc(NS(=O)(=O)c2cc3c(cc2N2CCC2)NC(=O)CC3)cc1C	i	nt	i	nt	nt	nt

High-throughput results: PubChem BioAssay, National Center for Advancing Translational Sciences (NCATS)
